According to PubChem BioAssay (NCATS):
“And” between values parts separate entries of the source, which are not always exact repeats. Equal entries are not always repeated. Results filed as inconclusive are left out. More than one record can exist for a structure, and the calls need not agree. The source made the active and inactive calls. Calls follow the shape of the dose curve; as a rule, active = well fitted curve in the direction sought with a large enough effect; inconclusive = small, poorly fitted or top-dose-only effect, or another doubt; inactive = no such curve, though single readings can be large; an effect the other way counts as inactive or inconclusive.

Columns and labels:
TAB165 = test: qHTS profiling for inhibitors of Plasmodium falciparum proliferation (AID 504749); also: nearly all actives have a fitted effect of over 60% in size; also: potency is read from the fitted curve at half-maximal effect; settings: P. falciparum in erythrocytes, SYBR Green DNA, 72 h; series mostly up to 28.7 µM
How it was run: (§1)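 Infected RBCs, 0.3% parasitemia/2.5% Hct final; cpd 72 h, 37 C, 5% CO2; lysis buffer with saponin/triton/SYBR Green I, o/n RT dark; FI 485/535; norm. to artemisinin (0.29 uM) and DMSO.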

W2 = test: as above; settings: P. falciparum in erythrocytes, SYBR Green DNA, 72 h; series mostly up to 28.7 µM
How it was run: as §1

CRL-7250 = normal cell line; test: Cytotoxic Profiling of Annotated Libraries Using Quantitative High-Throughput Screening (AID 1296008); settings: Five cell lines viability, CellTiter-Glo ATP luminescence, 48-72 h; max response: stronger effect = lower value; also: nearly all actives have a fitted effect of over 60% in size; as to max response: % is scaled to controls: 0 for no effect and ±100 for the full control effect
How it was run: (§2)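 Cytotoxicity was measured as CellTiter-Glo ATP luminescence, read after 10 min at room temperature. Compound treatment of the cells lasted 48 or 72 hr at 37 degrees Celsius in a qHTS format.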

HEK293 = test: as above; settings: Five cell lines viability, CellTiter-Glo ATP luminescence, 48-72 h; max response: stronger effect = lower value
How it was run: as §2

HaCat [1] = test: as above; settings: Five cell lines viability, CellTiter-Glo ATP luminescence, 48-72 h; max response: stronger effect = lower value
How it was run: as §2

KB-3-1 = test: as above; settings: Five cell lines viability, CellTiter-Glo ATP luminescence, 48-72 h; max response: stronger effect = lower value
How it was run: as §2

NIH3T3 [2] = test: as above; settings: Five cell lines viability, CellTiter-Glo ATP luminescence, 48-72 h; max response: stronger effect = lower value
How it was run: as §2

HACAT [3] = test: qHTS assay to identify novel small-molecules to repurpose for Merkel cell carcinoma treatment (AID 1296009); settings: MCC and control cell lines, CellTiter-Glo viability, 72 h; also: nearly all actives have a fitted effect of over 60% in size; also: potency is read from the fitted curve at half-maximal effect
How it was run: (§3)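 72 hr, 37 degree celsius; NPC 8-pt / MIPE 11-pt dose response; compound pinned in DMSO; CellTiter-Glo, 10 min RT, luminescence; normalized to no-cell and DMSO controls.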

HEK293T = test: as above; settings: MCC and control cell lines, CellTiter-Glo viability, 72 h; at 44.8 µM (top of the series) unless noted
How it was run: as §3

MCC-13 = test: as above; settings: MCC and control cell lines, CellTiter-Glo viability, 72 h; series mostly up to 46 µM
How it was run: as §3

MCC-26 = test: as above; settings: MCC and control cell lines, CellTiter-Glo viability, 72 h; series mostly up to 46 µM
How it was run: as §3

MKL-1 = test: as above; settings: MCC and control cell lines, CellTiter-Glo viability, 72 h; series mostly up to 46 µM
How it was run: as §3

MKL-2 = test: as above; settings: MCC and control cell lines, CellTiter-Glo viability, 72 h; series mostly up to 46 µM
How it was run: as §3

NIH3T3 [4] = test: as above; settings: MCC and control cell lines, CellTiter-Glo viability, 72 h; at 44.8 µM (top of the series) unless noted
How it was run: as §3

UISO = test: as above; settings: MCC and control cell lines, CellTiter-Glo viability, 72 h; series mostly up to 46 µM
How it was run: as §3

WaGa = test: as above; settings: MCC and control cell lines, CellTiter-Glo viability, 72 h; series mostly up to 46 µM
How it was run: as §3

C33A = test: Primary qHTS to identify gynecologic anti-cancer compounds using libraries of approved drugs and bioactive compounds (AID 1345084); settings: Gynecologic cancer cell panel viability, ATPlite luminescence, 48 h; series mostly up to 57.5 µM; also: % is scaled to controls: 0 for no effect and ±100 for the full control effect; nearly all actives have a fitted effect of over 55% in size
How it was run: (§4)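 In this quantitative HTS, cell killing is estimated from loss of ATP-dependent luciferase light. Cells see five compound concentrations over a 48 h exposure.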

CAOV3 = test: as above; settings: Gynecologic cancer cell panel viability, ATPlite luminescence, 48 h; series mostly up to 57.5 µM
How it was run: as §4

CASKI = test: as above; settings: Gynecologic cancer cell panel viability, ATPlite luminescence, 48 h; series mostly up to 57.5 µM
How it was run: as §4

Es-2 = test: as above; settings: Gynecologic cancer cell panel viability, ATPlite luminescence, 48 h; series mostly up to 57.5 µM
How it was run: as §4

[5] = at 44.8 µM (top of the series) unless noted

O=P(O)(O)C(O)(Cc1cccnc1)P(=O)(O)O
inactive: Potency (TAB165) | Potency (W2) | max response (CRL-7250) -3.74% and -13.5% and 3.83% | max response (HEK293) -6.47% and -0.4% | outcome (HEK293) | max response (HaCat [1]) -18.6% | outcome (HaCat [1]) | max response (KB-3-1) 16.5% and 4.21% and 6.74% | max response (NIH3T3 [2]) -4.1% and 0.573% | outcome (NIH3T3 [2]) | outcome (HACAT [3]; at 4.96 µM (top of the series)) | outcome (HACAT [3]; at 44.8 µM (top of the series)) | outcome (HEK293T) | Potency (MCC-13) | Potency (MCC-26) | Potency (MKL-1) | Potency (MKL-2) | outcome (NIH3T3 [4]) | Potency (UISO) | Potency (WaGa) | Potency (C33A) | Potency (CAOV3) | Potency (CASKI) | Potency (Es-2)

CCC(C)(C)c1ccc(CC(C)CN2C[C@@H](C)O[C@@H](C)C2)cc1 (some centres not stated)
inactive: Potency (TAB165) | max response (CRL-7250) 0.576% | outcome (CRL-7250) | max response (HEK293) -0.508% and -3.77% | outcome (HaCat [1]) | max response (KB-3-1) 0.53% and -5.13% | max response (NIH3T3 [2]) 3.97% and -6% | outcome (HACAT [3]; [5]) | Potency (MCC-13) | Potency (MKL-1) | Potency (MKL-2) | Potency (UISO) | Potency (WaGa) | Potency (C33A) | Potency (CAOV3) | Potency (CASKI) | Potency (Es-2)

CC[C@H](NC(C)C)[C@H](O)c1ccc(O)c2[nH]c(=O)ccc12
inactive: Potency (TAB165) | Potency (W2) | max response (CRL-7250) 0.158% and -0.536% | outcome (HEK293) | max response (HaCat [1]) -10.6% | outcome (HaCat [1]) | max response (KB-3-1) 8.39% | max response (NIH3T3 [2]) 2.87% and -5.91% | outcome (HACAT [3]; [5]) | outcome (HEK293T) | Potency (MCC-13) | Potency (MCC-26) | Potency (MKL-1) | Potency (MKL-2) | Potency (UISO) | Potency (WaGa) | Potency (C33A) | Potency (CAOV3) | Potency (CASKI) | Potency (Es-2)

CC(C)OC(=O)C(C(=O)OC(C)C)=C1SC=CS1
inactive: Potency (TAB165) | Potency (W2) | outcome (CRL-7250) | max response (HEK293) -6.55% | max response (HaCat [1]) -22% | outcome (HaCat [1]) | max response (KB-3-1) 13.9% | outcome (KB-3-1) | max response (NIH3T3 [2]) 0.152% | outcome (NIH3T3 [2]) | outcome (HACAT [3]; [5]) | Potency (MCC-13) | Potency (MCC-26) | Potency (MKL-1) | Potency (MKL-2) | outcome (NIH3T3 [4]) | Potency (UISO) | Potency (WaGa) | Potency (C33A) | Potency (CAOV3) | Potency (CASKI) | Potency (Es-2)

CO[C@@H]1[C@@H](OC(N)=O)[C@@H](O)[C@H](Oc2ccc3c(O)c(NC(=O)c4ccc(O)c(CC=C(C)C)c4)c(=O)oc3c2C)OC1(C)C
inactive: max response (CRL-7250) 0.852% and -24.9% | outcome (HEK293) | max response (HaCat [1]) 0.197% | outcome (HaCat [1]) | max response (KB-3-1) -7.22% and 9.2% | max response (NIH3T3 [2]) -2.07% and -24% | outcome (HACAT [3]; [5]) | outcome (HEK293T) | Potency (MCC-13) | Potency (MCC-26) | Potency (MKL-1) | Potency (MKL-2) | Potency (UISO) | Potency (WaGa) | Potency (C33A) | Potency (CAOV3) | Potency (CASKI)

CCn1cc(C(=O)O)c(=O)c2cc(F)c(N3CCNCC3)cc21
inactive: Potency (TAB165) | max response (CRL-7250) -1.25% and -6.48% | max response (HEK293) -12.4% and -3.6% | max response (HaCat [1]) -20% | outcome (HaCat [1]) | max response (KB-3-1) -20.2% and -20.3% | outcome (KB-3-1) | max response (NIH3T3 [2]) -0.113% and -7.16% | outcome (HACAT [3]; [5]) | Potency (MCC-13) | Potency (MCC-26) | Potency (MKL-1) | Potency (MKL-2) | Potency (UISO) | Potency (WaGa) | Potency (CAOV3) | Potency (CASKI) | Potency (Es-2)
active: Potency (W2) 2560 nM

CCOCC(O)COc1ccc(NC(=O)CC[S+](C)C)cc1 (configuration not stated)
inactive: Potency (TAB165) | Potency (W2) | max response (CRL-7250) -11.9% and -0.62% | max response (HEK293) -1.76% and 3.69% | max response (HaCat [1]) 4.61% | outcome (HaCat [1]) | max response (KB-3-1) -5.04% | outcome (KB-3-1) | max response (NIH3T3 [2]) 4.96% and 4.72% | outcome (HACAT [3]; [5]) | Potency (MCC-13) | Potency (MCC-26) | Potency (MKL-1) | Potency (MKL-2) | Potency (UISO) | Potency (WaGa) | Potency (C33A) | Potency (CAOV3) | Potency (CASKI) | Potency (Es-2)

C[C@]12C=CC(=O)C=C1CC[C@@H]1[C@@H]2C(=O)C[C@@]2(C)[C@H]1CC[C@]2(O)C(=O)CO
inactive: Potency (TAB165) | Potency (W2) | max response (CRL-7250) 2.58% | outcome (CRL-7250) | max response (HEK293) -4.32% and 0.184% | max response (HaCat [1]) -8.77% and -10.7% | max response (KB-3-1) 9.07% and 4.76% | max response (NIH3T3 [2]) -5.75% | outcome (NIH3T3 [2]) | Potency (MCC-13) | Potency (MCC-26) | Potency (MKL-1) | Potency (MKL-2) | outcome (NIH3T3 [4]) | Potency (UISO) | Potency (WaGa) | Potency (C33A) | Potency (CAOV3) | Potency (CASKI) | Potency (Es-2)

CC(C)Cn1cnc2c(N)nc3ccccc3c21
inactive: Potency (TAB165) | Potency (W2) | max response (CRL-7250) -12.7% | outcome (CRL-7250) | max response (HEK293) -0.0078% | max response (HaCat [1]) -15.1% and -54.5% | max response (KB-3-1) -6.03% and -18.1% | max response (NIH3T3 [2]) -4.24% and -9.09% | Potency (MCC-13) | Potency (MCC-26) | Potency (MKL-1) | Potency (MKL-2) | Potency (UISO) | Potency (C33A) | Potency (CAOV3) | Potency (CASKI) | Potency (Es-2)
inactive and 20.9 µM (active): Potency (WaGa)
